Results published in PubChem BioAssay AID588342 (National Center for Advancing Translational Sciences (NCATS), 2011).
About 25,000 (6.9%) of roughly 360,000 compounds were called active. Where a call stands in place of a potency, no number is given. About 9% were inconclusive and are not listed. The sample holds actives, similar compounds and a random draw of the others, so the mix is not that of the screen. Calls come from the whole dose curve; as a rule, active = well fitted inhibition curve with a large enough effect; inconclusive = small, poorly fitted or top-dose-only effect; inactive = flat fitted curve, though single readings scatter.

Target: Luciferin 4-monooxygenase (Photinus pyralis) (UniProt P08659)
Experiment: qHTS profiling assay for firefly luciferase inhibitor/activator using purifed enzyme and Km concentrations of substrates (counterscreen for miR-21 project); note: nearly all actives have a fitted effect of over 55% in size
Conditions: purified FLuc, luminescence inhibition; series mostly up to 57.5 µM
Text: MLPCN Grant: 1 R21 NS059478-01 (miR-21 grant) Assay Provider: NCGC NCGC Assay Overview: Firefly (Photinus pyralis) luciferase is one of the most commonly used transcriptional reporters for a number of reasons. It is considered one of the more dynamically responsive reporters -that is, responsive to changes in reporter transcription - as it requires no post-translational modifications and is enzymatically active directly after protein synthesis (Wood, 1998). Additionally, the half-life of the luciferase protein is short relative to other reporter-gene products (Wood, 1995). Whereas reporters with long half-lives potentially allow for increased signal due to accumulation of reporter-gene product, once accumulated in the cell, dynamic changes in reporter-gene expression may be difficult to detect(Fan and Wood, 2007; Almond et al., 2004). It has been shown that wild-type P. pyralis luciferase has a half-life of approximately […] hours in mammalian cells (Thompson et al., 1991). Firefly luciferase reporter-gene assays are also generally considered one of the most sensitive assay types (Wood, 1995; Wood, 1998). Although light produced in a bioluminescence reaction is of lower intensity than that produced during fluorescence emission, this is offset by little to no background light inherent to luminescent assays. Thus the luciferase reporter can be expressed at much lower levels than fluorescent proteins while still providing robust signal. # However, it was initially observed, in 1991, by Thompson et al., that compounds that resemble the substrates of firefly luciferase (FLuc) can act as competitive inhibitors of the enzyme, and that these compounds, upon interaction with luciferase in the cell, can actually stabilize the protein and increase its half-life. Accumulated intracellular FLuc protein can be measured as an increase in luminescence signal, upon addition of detection reagents (which contain high concentrations of FLuc substrates) commonly used in high-throughput screening. In cell-based reporter gene assays that use FLuc as the reporter gene to quantitate the potential influence of a given compound against the target biology, this apparent increase in luminescence can mistakenly be interpreted as identification of a compound that is active against the target of interest. This is the case for the miR-21 FLuc reporter gene assay used to identify inhibitors of the miR-21 pathway (PubChem AID 2289) - compounds of interest will inhibit miR-21 biogenesis/expression or activity, and are identified by causing an increase in luminescence, due to increased FLuc translation. However, FLuc inhibitory compounds that stabilize the FLuc protein will give an identical read-out, making it difficult to distinguish compounds that are active against the target from those active against FLuc. Previous profiling work to determine the prevalence of compounds that affect FLuc enzymatic activity (PubChem AID 411) identified that ~3% of the MLSMR library (then at ~72K) inhibited FLuc. […] Since the MLSMR had grown to ~350K compounds, and since it was expected that a significant percentage of compounds found active in the miR-21 FLuc assay would be FLuc inhibitors, the library was screened for activity against FLuc using a biochemical assay of purified FLuc and KM concentrations of FLuc substrates (D-luciferin and ATP).
NCGC Assay Protocol Summary: Reagents: 50mM Tris acetate, pH 7.5; 10mM Mg acetate; 10uM D-luciferin (Sigma #L9504); 10uM ATP; 0.01% Tween-20; 0.05% BSA; 10nM P. pyralis luciferase (Sigma #L9506) Control compounds used were two known firefly luciferase inhibitors (compounds (2) and (5) in Auld et al., 2010), and DMSO. […]

Luciferin 4-monooxygenase (Photinus pyralis), sequence (P08659 whole entry, looked up): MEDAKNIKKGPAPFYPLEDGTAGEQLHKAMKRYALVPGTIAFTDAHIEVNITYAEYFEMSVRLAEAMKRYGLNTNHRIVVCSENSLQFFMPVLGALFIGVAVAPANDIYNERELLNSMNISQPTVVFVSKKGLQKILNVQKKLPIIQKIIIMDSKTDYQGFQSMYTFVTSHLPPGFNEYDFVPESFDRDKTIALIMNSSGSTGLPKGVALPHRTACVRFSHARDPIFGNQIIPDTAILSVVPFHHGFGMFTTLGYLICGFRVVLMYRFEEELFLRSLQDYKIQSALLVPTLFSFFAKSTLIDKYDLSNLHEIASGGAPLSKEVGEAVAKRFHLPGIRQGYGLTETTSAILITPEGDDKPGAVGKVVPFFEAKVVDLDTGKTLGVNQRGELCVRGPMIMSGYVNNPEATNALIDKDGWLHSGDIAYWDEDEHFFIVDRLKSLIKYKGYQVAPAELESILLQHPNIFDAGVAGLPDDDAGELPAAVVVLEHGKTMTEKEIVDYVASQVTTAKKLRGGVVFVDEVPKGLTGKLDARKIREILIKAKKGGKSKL

Row | Compound | Potency
1 | CCn1c(=O)c(=O)n(CC)c2cc(N3CCCCC3)c(NC(=O)c3cccc(F)c3)cc21 | inactive
2 | CC(C)(C)n1nc2c(c1NC(=O)c1cc3ccccc3o1)CSC2 | inactive
3 | Cc1nn(-c2ccccc2)c(Cl)c1/C=C/C(=O)c1ccc(O)cc1 | 12 µM (active)
4 | O=C(/C=C/c1ccco1)NC(=S)Nc1ccccc1Br | inactive
5 | COc1cccc(CNC(=O)C(NS(=O)(=O)c2ccc3nc(C)sc3c2)C(C)C)c1 (stereo unspecified) | inactive
6 | CCOC(=O)c1c(C)[nH]c(C)c1S(=O)(=O)NCC(=O)NCc1cccc(C)c1 | inactive
7 | CCc1cc2c(N3CCN(c4nnc(CC)s4)CC3)ncnc2s1 | inactive
8 | O=C(Nc1cccc(S(=O)(=O)Nc2ccc(Cl)cc2)c1)c1ccc2c(c1)OCCO2 | 16.9 µM (active)
9 | COc1ccc(CCNCc2c(-c3ccccc3)n(C)c3ccccc23)cc1 | inactive
10 | Cc1cccc(N(C(=O)Cc2cccs2)C(C(=O)NC2CCCC2)c2ccsc2)c1 (stereo unspecified) | inactive
11 | Cn1cccc1/C=N/NC(=O)c1ccc(OC(F)(F)C(F)F)cc1 | 12 µM (active)
12 | CCOC(=O)C1CCN(C(=O)CSc2c3c(nc4ccc(Cl)cc24)CCCC3)CC1 | inactive
13 | O=C1C=C(c2cc(C(F)(F)F)cc(C(F)(F)F)c2)C[C@@H](c2ccc3c(c2)OCO3)C1 | inactive
14 | Cc1cccc[n+]1CC(=O)c1ccccc1 | inactive
15 | COC(=O)c1cc(NC(=O)CCS(=O)(=O)c2cc(Br)cc3c2N(C(=O)C2CC2)CC3)cc(C(=O)OC)c1 | inactive
16 | Cc1ccc(C(=O)Nc2ccc(NC(=O)c3cccs3)cc2)c(C)c1 | inactive
17 | CCNC(=O)CC1C(=O)N(c2ccc(OC)cc2)C(=O)N1CCOC (stereo unspecified) | inactive
18 | O=C(NCc1ccc(Cl)c(Cl)c1)c1cccnc1 | inactive
19 | COC(=O)[C@@H]1CCCN1C(=O)c1cc(COc2cccc3cccnc23)on1 | inactive
20 | COc1ccc(C(=O)OCC(=O)c2ccc(Cl)s2)c(OC)c1OC | 21.3 µM (active)
21 | Cc1cccc(-n2cc(CN3CCN(C(=O)c4ncn[nH]4)CC3)c(-c3cccc(F)c3)n2)c1 | 13.5 µM (active)
22 | COc1cccc(N=C2SC(C(=O)Nc3cccc(Cl)c3)CC(=O)N2C)c1 (stereo unspecified) | inactive
23 | C=C(C)C(=O)Nc1cccc(C(C)=O)c1 | inactive
24 | O=C(O)CC/C(=C\c1cc2c(cc1Br)OCO2)c1nc2ccccc2s1 | inactive
25 | CCc1cccc(C)c1NS(=O)(=O)c1ccc(-c2cc(C)no2)s1 | inactive
26 | COc1ccc(C2C(=O)N(C3CCCCCC3)CC(=O)N2CCc2ccc(Cl)cc2)cc1OC (stereo unspecified) | inactive

Row | Compound | Potency
27 | Cc1cccc(-n2c(C)cc(/C=N/NC(N)=S)c2C)c1 | inactive
28 | Cc1c(NC(=O)c2cc(-c3ccc(Br)cc3)on2)c(=O)n(-c2ccccc2)n1C | inactive
29 | COc1ccc(CNC(=O)Cn2nnc(-c3ccccc3F)n2)cc1 | inactive
30 | CCOC(=O)c1ccc(NC(=O)CNC(=O)c2ccco2)cc1 | inactive
31 | Cc1ccc(SCCC(=O)NCc2ccccn2)cc1 | inactive
32 | CCn1cc(C(=O)N2CCN(c3cc(Cl)ccc3C)CC2)c(=O)c2cc(S(=O)(=O)N3CCCC3)ccc21 | inactive
33 | O=C(COC(=O)/C=C/c1ccc2c(c1)OCO2)NC1CCS(=O)(=O)C1 (stereo unspecified) | inactive
34 | O=C1/C(=C/c2cccs2)CCC1C1CCCC1 (stereo unspecified) | 3.38 µM (active)
35 | CC1CCCCC12NC(=O)N(CC(=O)OCC(=O)NCc1ccc(F)cc1)C2=O (stereo unspecified) | inactive
36 | COc1ccccc1-c1sc2ccccc2c1-c1ccc(Br)nc1 | inactive
37 | C/C(=N/NC(=O)c1ccncc1)c1ccc2c(c1)OCO2 | inactive
38 | CS(=O)(=O)N1CCN(c2cccc(Cl)n2)CC1 | inactive
39 | O=Cc1ccc(Oc2cccc(C(F)(F)F)c2)nc1 | inactive
40 | COc1ccc(OC)c(NC(=O)CSc2nc3ccccc3nc2N2CCCCC2)c1 | inactive
41 | Cc1ccc(O)c(NC(=O)COc2cc(C)ccc2C)c1 | inactive
42 | CCCCn1c(N)c(N(CCC(C)C)C(=O)COC(=O)c2ccc(CC)cc2)c(=O)[nH]c1=O | inactive
43 | Cc1ccc(CCNC(=O)c2ccc(CNS(=O)(=O)c3ccc(C)cc3)cc2)cc1 | inactive
44 | O=C(CS(=O)(=O)c1cccc2nsnc12)N1CCN(c2cccc(Cl)c2)CC1 | inactive
45 | CC1CCC(NS(=O)(=O)c2ccc3c(c2)CC(=O)N3)CC1 (stereo unspecified) | inactive
46 | O=C(O)CCC(=O)Nc1ccc(OCC2CCCO2)cc1 (stereo unspecified) | inactive
47 | CCC(=O)Nc1ccc2nc(SCC(=O)N3CCc4ccccc43)sc2c1 | inactive
48 | O=C(c1ccco1)N1CCN(C(=O)c2ccc(COc3ccc(F)cc3)o2)CC1 | inactive
49 | CC(C)CNC(=O)CC(c1ccccc1)c1c(O)ccc2ccccc12 (stereo unspecified) | inactive
50 | CCOC(=O)c1nn(-c2cccc(C)c2)cc1C(=O)c1ccccc1 | 9.53 µM (active)
51 | O=C(Nc1ccc(N2CCOCC2)cc1)c1ccc2c(c1)OCO2 | 10.7 µM (active)
